Source: ChEMBL document CHEMBL3988442, “University of Dundee, Small-Polar-MMV Screening Library” (2021)
For some assays here: Entries with a potency or affinity are not part of this list.

Tests used:
[1] = target: Protein translocase subunit SecA (Escherichia coli (strain K12)) (UniProt P10408); assay: Assay to Identify E. coli SecA ATPase Inhibitors; assay type: functional; set-up: scale not given: direction of the effect not stated beside the values; details: 30 µM
[2] = target: T1, Ubiquitin-activating enzyme e1, putative (Leishmania donovani (strain BPK282A1)) (UniProt E9BSI1); assay: Leishmania donovani Ubiquitin Activating Enzyme (LdE1); assay type: functional; set-up: scale not given: direction of the effect not stated beside the values; details: 30 µM
T1 sequence (whole entry): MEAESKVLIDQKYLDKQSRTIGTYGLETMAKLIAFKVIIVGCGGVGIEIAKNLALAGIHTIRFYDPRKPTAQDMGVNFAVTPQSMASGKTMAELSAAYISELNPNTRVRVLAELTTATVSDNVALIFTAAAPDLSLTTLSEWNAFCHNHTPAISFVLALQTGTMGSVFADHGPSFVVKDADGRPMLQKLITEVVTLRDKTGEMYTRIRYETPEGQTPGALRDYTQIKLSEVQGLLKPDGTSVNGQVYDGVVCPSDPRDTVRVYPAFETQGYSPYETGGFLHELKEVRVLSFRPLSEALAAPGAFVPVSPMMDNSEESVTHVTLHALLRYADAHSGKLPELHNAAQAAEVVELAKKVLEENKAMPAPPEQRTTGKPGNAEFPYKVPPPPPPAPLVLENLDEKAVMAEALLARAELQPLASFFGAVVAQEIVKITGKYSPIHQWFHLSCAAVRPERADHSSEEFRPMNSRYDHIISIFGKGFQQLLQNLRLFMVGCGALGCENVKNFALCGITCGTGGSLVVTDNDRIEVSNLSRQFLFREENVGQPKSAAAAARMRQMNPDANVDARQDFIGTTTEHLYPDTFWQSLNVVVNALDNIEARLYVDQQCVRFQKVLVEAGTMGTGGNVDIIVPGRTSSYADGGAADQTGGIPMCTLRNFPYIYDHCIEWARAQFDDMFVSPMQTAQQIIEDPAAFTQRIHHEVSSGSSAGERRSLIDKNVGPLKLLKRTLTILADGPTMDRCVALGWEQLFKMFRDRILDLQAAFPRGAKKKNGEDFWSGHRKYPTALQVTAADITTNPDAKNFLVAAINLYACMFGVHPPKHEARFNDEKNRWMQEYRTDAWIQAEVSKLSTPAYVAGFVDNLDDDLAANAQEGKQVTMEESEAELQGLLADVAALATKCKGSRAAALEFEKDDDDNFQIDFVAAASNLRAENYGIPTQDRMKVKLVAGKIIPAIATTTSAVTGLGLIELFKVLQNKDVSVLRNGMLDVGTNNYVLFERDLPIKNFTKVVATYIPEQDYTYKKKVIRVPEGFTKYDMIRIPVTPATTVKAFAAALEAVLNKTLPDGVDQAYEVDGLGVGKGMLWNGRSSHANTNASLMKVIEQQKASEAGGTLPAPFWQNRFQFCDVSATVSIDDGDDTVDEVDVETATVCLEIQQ

[3] = target: AMP-activated protein kinase, AMPK (Homo sapiens) (UniProt P54646+O43741+P54619+Q9UGJ0+Q9Y478+Q13131+Q9UGI9); assay: AMP-dependent Kinase enzyme assay. An in vitro enzyme assay that detects ADP turnover that is directly proportional to AMPK activity. This uses naive AMPK that is activated during the assay with MK-8722; assay type: functional; set-up: scale not given: direction of the effect not stated beside the values; details: 30 µM
[4] = target: Sialic acid-binding Ig-like lectin 9 (Homo sapiens) (UniProt Q9Y336); assay: Hs-Siglec9 ALPHAscreen SOP 20170721; set-up: scale not given: direction of the effect not stated beside the values; details: 10 µM
Trypanosoma cruzi = assay: Trypanosoma cruzi phosphomannomutase and mannose-1-phosphate guanylyltransferase assay; assay type: functional; set-up: scale not given: direction of the effect not stated beside the values; details: 10 µM
[5] = target: T2, Arginase-2, mitochondrial (Homo sapiens) (UniProt P78540); assay: in vitro enzyme assay to detect the production of urea directly proportional to the activity of Arginase II; assay type: functional; set-up: scale not given: in the data most compounds retested in dose-response had high values
T2 sequence (whole entry): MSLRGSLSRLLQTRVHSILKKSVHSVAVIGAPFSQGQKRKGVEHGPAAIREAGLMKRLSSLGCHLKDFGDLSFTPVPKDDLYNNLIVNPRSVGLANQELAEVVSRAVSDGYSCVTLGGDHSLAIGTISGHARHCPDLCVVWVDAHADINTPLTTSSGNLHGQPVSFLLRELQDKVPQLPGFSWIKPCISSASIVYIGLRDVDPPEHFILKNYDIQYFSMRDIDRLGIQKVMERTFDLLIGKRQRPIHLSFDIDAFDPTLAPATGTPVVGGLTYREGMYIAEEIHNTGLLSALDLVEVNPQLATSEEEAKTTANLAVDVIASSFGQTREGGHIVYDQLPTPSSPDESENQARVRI

[6] = target: T3, Proteasome subunit beta (Trypanosoma cruzi) (UniProt O96673); assay: Trypanosoma cruzi proteasome chymotrypsin-like activity (TcProtChymo) assay.; assay type: functional; set-up: scale not given: in the data most compounds retested in dose-response had high values; details: 9.37 µM
T3 sequence (whole entry): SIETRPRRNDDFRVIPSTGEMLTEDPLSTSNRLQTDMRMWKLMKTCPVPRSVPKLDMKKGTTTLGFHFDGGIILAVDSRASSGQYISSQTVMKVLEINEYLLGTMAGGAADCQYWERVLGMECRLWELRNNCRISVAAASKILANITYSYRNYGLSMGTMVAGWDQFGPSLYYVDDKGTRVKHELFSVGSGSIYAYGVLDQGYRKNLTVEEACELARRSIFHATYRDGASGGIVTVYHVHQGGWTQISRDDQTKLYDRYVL

Homo sapiens = species: Homo sapiens; assay: To identify inhibition of the IFN signalling (Jak-Stat) pathway via expression of an eGFP reporter gene under the control of an IFN-stimulated response element (ISRE) containing MxA promoter.; assay type: functional; set-up: scale not given: direction of the effect not stated beside the values; details: 30 µM
[7] = target: T4, Tyrosyl-tRNA synthetase, putative (Trypanosoma cruzi (strain CL Brener)) (UniProt Q4DSP6); assay: Trypanosoma cruzi tyrosyl tRNA synthetase (TcYRS) _High Tyrosine SOP; assay type: functional; set-up: scale not given: in the data most compounds retested in dose-response had high values; details: 30 µM
T4 sequence (whole entry): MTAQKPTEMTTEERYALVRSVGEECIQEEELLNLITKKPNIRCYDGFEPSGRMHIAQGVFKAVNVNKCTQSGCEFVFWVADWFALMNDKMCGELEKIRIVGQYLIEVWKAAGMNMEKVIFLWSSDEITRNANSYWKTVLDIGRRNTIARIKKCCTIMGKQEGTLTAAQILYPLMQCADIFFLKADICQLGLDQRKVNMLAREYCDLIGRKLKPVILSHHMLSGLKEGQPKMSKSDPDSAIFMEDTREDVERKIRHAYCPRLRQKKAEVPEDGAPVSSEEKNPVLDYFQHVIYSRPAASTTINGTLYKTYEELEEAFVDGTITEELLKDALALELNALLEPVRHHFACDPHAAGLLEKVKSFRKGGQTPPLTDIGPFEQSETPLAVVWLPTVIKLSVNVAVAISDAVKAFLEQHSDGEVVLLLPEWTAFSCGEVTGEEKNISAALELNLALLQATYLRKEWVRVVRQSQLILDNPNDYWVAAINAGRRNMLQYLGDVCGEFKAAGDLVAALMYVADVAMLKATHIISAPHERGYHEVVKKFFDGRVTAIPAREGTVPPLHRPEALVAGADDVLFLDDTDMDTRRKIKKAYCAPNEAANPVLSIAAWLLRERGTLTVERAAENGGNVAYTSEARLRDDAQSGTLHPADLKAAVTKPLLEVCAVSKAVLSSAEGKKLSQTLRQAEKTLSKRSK

[8] = target: T4, Tyrosyl-tRNA synthetase, putative (Trypanosoma cruzi (strain CL Brener)); assay: Trypanosoma cruzi tyrosyl tRNA synthetase (TcYRS) SOP; assay type: functional; set-up: scale not given: direction of the effect not stated beside the values; details: 30 µM
[9] = target: Chromo domain-containing protein 1 (Saccharomyces cerevisiae (strain ATCC 204508 / S288c) (Baker's yeast)) (UniProt P32657); assay: ScCHD-1 Enzyme Inhibition Assay; assay type: functional; set-up: scale not given: in the data most compounds retested in dose-response had high values; details: 30 µM
[10] = target: T5, Methionyl-tRNA synthetase, putative (Leishmania donovani (strain BPK282A1)) (UniProt E9BF75); assay: Leishmania donovani Methionine tRNA synthetase (LdMetRS):v7. Dose response assay; assay type: functional; set-up: conc 80 nM, time 150 minutes
T5 sequence (whole entry): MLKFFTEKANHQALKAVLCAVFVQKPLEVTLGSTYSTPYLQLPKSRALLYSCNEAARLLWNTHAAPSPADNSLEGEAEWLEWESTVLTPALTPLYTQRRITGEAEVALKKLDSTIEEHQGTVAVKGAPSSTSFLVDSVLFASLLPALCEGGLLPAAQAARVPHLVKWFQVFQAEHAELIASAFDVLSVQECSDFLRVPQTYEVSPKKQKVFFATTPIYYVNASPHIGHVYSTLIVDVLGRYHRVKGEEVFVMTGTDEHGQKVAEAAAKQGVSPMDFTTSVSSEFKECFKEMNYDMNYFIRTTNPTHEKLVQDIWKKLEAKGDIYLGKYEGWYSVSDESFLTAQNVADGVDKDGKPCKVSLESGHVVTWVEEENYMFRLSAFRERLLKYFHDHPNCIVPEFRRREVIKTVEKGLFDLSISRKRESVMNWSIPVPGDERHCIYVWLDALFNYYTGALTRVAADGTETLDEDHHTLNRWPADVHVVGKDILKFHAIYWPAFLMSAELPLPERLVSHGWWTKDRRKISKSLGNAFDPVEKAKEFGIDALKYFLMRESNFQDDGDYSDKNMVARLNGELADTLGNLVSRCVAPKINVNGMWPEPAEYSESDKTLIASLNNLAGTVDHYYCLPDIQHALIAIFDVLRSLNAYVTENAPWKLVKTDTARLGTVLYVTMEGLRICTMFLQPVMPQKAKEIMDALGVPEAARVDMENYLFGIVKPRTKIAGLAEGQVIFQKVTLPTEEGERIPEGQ

Chain of Chromo domain-containing protein 1 (Saccharomyces cerevisiae (strain ATCC 204508 / S288c) (Baker's yeast)) (P32657 whole entry, the tested form may be a part): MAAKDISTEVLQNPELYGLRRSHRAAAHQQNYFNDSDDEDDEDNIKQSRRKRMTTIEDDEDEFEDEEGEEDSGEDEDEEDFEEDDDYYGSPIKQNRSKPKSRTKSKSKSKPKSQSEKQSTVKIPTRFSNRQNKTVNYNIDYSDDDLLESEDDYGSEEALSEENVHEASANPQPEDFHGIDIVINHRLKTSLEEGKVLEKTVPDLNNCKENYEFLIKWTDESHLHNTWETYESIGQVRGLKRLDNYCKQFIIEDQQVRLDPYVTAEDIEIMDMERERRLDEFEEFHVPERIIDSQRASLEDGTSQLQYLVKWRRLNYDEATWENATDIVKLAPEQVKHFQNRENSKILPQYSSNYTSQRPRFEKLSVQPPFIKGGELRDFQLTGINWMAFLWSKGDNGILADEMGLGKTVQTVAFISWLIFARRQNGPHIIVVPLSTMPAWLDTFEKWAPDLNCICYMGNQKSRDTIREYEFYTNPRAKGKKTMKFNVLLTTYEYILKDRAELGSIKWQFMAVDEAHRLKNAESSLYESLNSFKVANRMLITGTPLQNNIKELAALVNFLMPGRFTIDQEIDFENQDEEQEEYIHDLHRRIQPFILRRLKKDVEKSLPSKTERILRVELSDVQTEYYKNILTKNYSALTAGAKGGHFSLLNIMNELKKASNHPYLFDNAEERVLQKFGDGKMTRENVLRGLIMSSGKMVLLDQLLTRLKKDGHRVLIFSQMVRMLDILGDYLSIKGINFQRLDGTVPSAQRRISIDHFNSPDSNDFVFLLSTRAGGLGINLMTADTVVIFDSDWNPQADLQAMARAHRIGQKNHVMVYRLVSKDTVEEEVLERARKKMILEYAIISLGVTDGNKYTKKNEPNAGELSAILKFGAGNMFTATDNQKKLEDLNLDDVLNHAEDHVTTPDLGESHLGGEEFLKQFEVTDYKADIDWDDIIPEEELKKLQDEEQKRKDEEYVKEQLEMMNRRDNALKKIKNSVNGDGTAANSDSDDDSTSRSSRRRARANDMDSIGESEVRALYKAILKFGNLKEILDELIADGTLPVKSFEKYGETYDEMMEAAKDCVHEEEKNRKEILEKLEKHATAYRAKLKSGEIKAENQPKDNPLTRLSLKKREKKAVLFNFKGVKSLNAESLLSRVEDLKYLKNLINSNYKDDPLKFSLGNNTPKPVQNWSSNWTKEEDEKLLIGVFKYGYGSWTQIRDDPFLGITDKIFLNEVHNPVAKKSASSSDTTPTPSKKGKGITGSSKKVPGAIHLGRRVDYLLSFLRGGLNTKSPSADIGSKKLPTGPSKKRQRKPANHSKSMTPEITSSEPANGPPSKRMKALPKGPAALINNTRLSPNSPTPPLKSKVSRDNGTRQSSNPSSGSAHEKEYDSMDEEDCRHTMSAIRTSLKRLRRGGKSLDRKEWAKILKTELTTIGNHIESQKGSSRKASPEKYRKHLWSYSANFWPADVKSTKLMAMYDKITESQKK
Chain of Protein translocase subunit SecA (Escherichia coli (strain K12)) (P10408 whole entry): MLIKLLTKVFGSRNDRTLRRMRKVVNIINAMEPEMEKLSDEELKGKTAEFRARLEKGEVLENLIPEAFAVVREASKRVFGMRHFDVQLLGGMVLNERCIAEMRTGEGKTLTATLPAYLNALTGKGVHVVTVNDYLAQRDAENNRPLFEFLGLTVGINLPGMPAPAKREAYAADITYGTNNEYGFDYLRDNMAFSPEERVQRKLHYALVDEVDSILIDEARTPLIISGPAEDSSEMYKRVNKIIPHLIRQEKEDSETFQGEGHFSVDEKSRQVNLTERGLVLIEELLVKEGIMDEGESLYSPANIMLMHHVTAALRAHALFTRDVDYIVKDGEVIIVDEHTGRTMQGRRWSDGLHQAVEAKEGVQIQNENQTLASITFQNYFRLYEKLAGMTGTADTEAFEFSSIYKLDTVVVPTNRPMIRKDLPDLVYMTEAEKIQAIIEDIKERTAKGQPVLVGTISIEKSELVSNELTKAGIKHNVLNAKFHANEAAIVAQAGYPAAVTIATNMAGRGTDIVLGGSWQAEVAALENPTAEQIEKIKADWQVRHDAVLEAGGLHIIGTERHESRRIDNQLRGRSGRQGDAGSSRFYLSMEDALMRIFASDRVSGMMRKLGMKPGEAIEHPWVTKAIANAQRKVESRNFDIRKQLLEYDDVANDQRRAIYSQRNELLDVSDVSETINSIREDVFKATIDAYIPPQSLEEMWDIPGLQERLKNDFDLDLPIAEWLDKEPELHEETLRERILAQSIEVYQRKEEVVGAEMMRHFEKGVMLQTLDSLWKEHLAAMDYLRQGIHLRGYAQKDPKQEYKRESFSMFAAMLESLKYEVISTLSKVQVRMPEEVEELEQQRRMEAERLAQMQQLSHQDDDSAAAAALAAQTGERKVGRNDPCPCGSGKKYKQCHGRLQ
Chain of Sialic acid-binding Ig-like lectin 9 (Homo sapiens) (Q9Y336 whole entry): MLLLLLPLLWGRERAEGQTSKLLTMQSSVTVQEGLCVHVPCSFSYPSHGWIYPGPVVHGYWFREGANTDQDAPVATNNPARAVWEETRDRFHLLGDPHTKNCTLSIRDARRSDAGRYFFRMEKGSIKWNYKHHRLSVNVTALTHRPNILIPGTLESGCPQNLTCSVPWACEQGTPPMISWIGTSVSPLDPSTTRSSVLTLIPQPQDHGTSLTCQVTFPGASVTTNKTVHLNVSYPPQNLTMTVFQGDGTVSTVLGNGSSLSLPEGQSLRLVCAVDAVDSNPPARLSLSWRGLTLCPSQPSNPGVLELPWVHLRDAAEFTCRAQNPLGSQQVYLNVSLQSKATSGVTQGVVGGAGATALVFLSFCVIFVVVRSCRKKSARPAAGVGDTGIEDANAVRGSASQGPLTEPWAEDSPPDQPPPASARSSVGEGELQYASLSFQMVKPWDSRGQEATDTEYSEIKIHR

SMILES | Percent Effect [1] [%] | Percent Effect [2] [%] | Percent Effect [3] [%] | Percent Effect [4] [%] | Percent Effect (Trypanosoma cruzi) [%] | Percent Effect ([5]; 30 µM) [%] | Percent Effect ([5]; 33.3 µM) [%] | Percent Effect [6] [%] | Percent Effect (Homo sapiens) [%] | Percent Effect [7] [%] | Percent Effect [8] [%] | Percent Effect [9] [%] | PXC50 ([10]; MAX_EFFECT 9.660574413) | PXC50 ([10]; MAX_EFFECT 12.53263708) | PXC50 ([10]; MAX_EFFECT 33.25415677) | PXC50 ([10]; MAX_EFFECT 41.72535211) | PXC50 ([10]; MAX_EFFECT 6.650831354) | PXC50 ([10]; MAX_EFFECT 11.79577465)
Cc1ccc([C@@H]2CN(S(=O)(=O)c3cccs3)C[C@H]2N(C)C)cc1 | -5.74 | 2.7 | -3.82 | 22.9 | 2.25 | -0.54 | -0.744 | 0.944 | 22.4 | 3.23 | 13.6 | -3.75 |  |  |  |  |  | 
Cc1nc(NCc2nncn2C2CC2)c2c(CC(C)C)csc2n1 |  |  | -3.8 |  |  |  |  |  |  |  |  |  | < 4 | < 4 |  |  |  | 
FC(F)(F)C1CCc2nnc(CNCc3ccsc3)n2C1 (stereo not drawn) | -4.02 | 16.2 | 1.38 | 30.8 | 5.18 | 5.95 | 10.2 | 10.4 | -8.39 | 5.38 | 16.1 | -13.2 |  |  |  |  |  | 
Cc1nnc(NCC2(c3ccc(Cl)cc3Cl)CCOCC2)c(C#N)c1C | -4 | 0 | -11.6 | 42.2 | 12.2 |  | 1.91 | 8.97 | 10.4 | 5.82 | 2.44 | -12.2 |  |  | < 4 | < 4 |  | 
Cc1nnc(NCC2(c3ccccc3)CC2)c(C#N)c1C | -6.81 | 0 | -11.8 | 5.06 | -3.09 |  | 1.43 | 8.1 | 13 | -0.529 | 4.88 | -4.42 |  |  |  |  | < 4 | < 4
